# Data taken from PubChem BioAssay (EPA / NIEHS).
# Results filed as inconclusive are left out. Calls of active or inactive are those of the source. Rule for the calls: active = hit-call score of the fitted dose curve at least 0.9, where 1 is the maximum; inconclusive = response in the unintended direction; inactive = score below 0.9.
# Target: human Peroxisome Proliferator-activated Receptor alpha (PPARa), PPARA (gene 5465) (UniProt Q07869)
# Experiment: ATG_PPARa_TRANS: Attagene TRANS-FACTORIAL HepG2 Assay for human Peroxisome Proliferator-activated Receptor alpha (PPARa) (AID 2283001)
# In short: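 Transient HepG2 transfection, GAL4-UAS reporters, NR-Gal4 chimeras; 24 h compound exposure. Readout: reporter transcripts by RT-PCR, 6-FAM primer extension, HpaI digest, capillary electrophoresis. Positive direction vs DMSO baseline.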
# Sequence of human Peroxisome Proliferator-activated Receptor alpha (PPARa), PPARA (gene 5465) (Q07869 whole entry, looked up): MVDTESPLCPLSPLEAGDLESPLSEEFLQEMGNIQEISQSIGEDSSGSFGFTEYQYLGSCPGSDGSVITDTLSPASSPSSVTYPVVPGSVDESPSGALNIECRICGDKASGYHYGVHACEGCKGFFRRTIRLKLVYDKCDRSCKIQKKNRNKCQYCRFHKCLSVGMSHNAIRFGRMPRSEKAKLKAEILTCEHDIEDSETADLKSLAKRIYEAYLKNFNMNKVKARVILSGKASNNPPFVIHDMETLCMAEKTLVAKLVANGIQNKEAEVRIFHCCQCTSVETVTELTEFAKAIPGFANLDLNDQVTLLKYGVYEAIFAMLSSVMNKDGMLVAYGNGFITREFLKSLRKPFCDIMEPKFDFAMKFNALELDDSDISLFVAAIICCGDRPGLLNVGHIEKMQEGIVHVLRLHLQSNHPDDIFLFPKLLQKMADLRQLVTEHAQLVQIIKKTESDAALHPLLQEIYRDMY
row,Structure (SMILES),outcome
1,O=C1c2ccccc2C(=O)c2cc(S(=O)(=O)O)ccc21,inactive
2,C=CCCCCCCCCOC(C)=O,inactive
3,COC(Cc1ccccc1)OC,inactive
4,CCCC=C(C=O)CC,inactive
5,O=C1CCCN1C1CCCCC1,inactive
6,COC(=O)CC(C)CCC=C(C)C (stereo not drawn),inactive
7,CC(C)=CCl,inactive
8,CCCCOCCOC(=O)COc1ccc(Cl)cc1Cl,inactive
9,CCC(C)c1ccccc1 (stereo not drawn),inactive
10,CC(CC=O)CC(C)(C)C (stereo not drawn),inactive
11,CCC(C)(O)CCCC(C)C (stereo not drawn),inactive
12,O=C(C=Cc1ccccc1)OCCc1ccccc1,inactive
13,CCCCOC(=O)CCC(C)=O,inactive
14,O=C(OCCc1ccccc1)c1ccccc1,inactive
15,CCCCCCCCCCCC(=O)OCC,inactive
16,CCCCCCCC(=O)OCC,inactive

row,Structure (SMILES),outcome
1,Nc1ccc(C(=O)OCCCOC(=O)c2ccc(N)cc2)cc1,inactive
2,CC(C)CCOCc1ccccc1,inactive
3,C=C(C)C1CC=C(C)CC1 (stereo not drawn),inactive
4,CC(=O)c1ccccc1O,inactive
5,N#CC1(N)CCCCC1,inactive
6,C=C(C)OC(C)=O,inactive
7,C=CC(=O)OCCCCCCCCCC,inactive
8,CCCc1ccc(O)c(OC)c1,inactive
9,CCCCCCCCCCCCc1ccc(O)cc1,inactive
10,O=C(OCc1ccccc1)c1ccc(O)cc1,inactive
11,O=C(O[C@@H]1Cc2c(O)cc(O)cc2O[C@@H]1c1cc(O)c(O)c(O)c1)c1cc(O)c(O)c(O)c1,inactive
12,C/C=C/C=C/CCCCCCCO,inactive
13,CC(=O)CCC=C(C)C,inactive
14,C=CC(C)(CCC=C(C)C)OC(=O)C=Cc1ccccc1 (stereo not drawn),inactive
15,CCCCC(C=O)CC (stereo not drawn),inactive

# Target: human Peroxisome Proliferator-activated Receptor delta (PPARd), PPARD (gene 5467) (UniProt Q03181)
# Sequence (Q03181 whole entry, looked up): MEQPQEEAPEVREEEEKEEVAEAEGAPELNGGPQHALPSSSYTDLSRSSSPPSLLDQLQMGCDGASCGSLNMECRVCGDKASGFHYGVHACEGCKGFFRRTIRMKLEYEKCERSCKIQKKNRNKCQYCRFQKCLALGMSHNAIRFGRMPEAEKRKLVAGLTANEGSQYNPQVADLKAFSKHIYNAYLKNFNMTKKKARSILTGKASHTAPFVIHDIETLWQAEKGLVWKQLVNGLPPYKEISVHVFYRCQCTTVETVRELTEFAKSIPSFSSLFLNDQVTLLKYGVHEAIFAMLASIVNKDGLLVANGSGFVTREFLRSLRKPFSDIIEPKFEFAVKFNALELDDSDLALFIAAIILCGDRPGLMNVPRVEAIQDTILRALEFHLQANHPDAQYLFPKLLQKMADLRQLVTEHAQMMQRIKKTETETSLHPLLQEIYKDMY
# Experiment: ATG_PPARd_TRANS: Attagene TRANS-FACTORIAL HepG2 Assay for human Peroxisome Proliferator-activated Receptor delta (PPARd) (AID 2283002)
# In short: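 Fluorescence from capillary electrophoresis of labelled RT-PCR reporter fragments gives the signal; DMSO sets baseline. Cells: HepG2 transiently carrying GAL4-UAS reporter units plus chimeric nuclear receptor-Gal4 proteins, exposed to chemicals for 24 h.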
row,Structure (SMILES),outcome
1,CC(C)OC(=O)c1ccccc1,inactive
2,CC1=C(O)C(=O)C(C)O1 (stereo not drawn),inactive
3,CCCCOCCOCCOC(C)=O,inactive
4,CCCCNS(=O)(=O)c1ccc(C)cc1,inactive
5,CC(C)(O)Cc1ccccc1,inactive

# Target: human Retinoic Acid Receptor beta (RARb), RARB (gene 5915) (UniProt P10826)
# Sequence (P10826 whole entry, looked up): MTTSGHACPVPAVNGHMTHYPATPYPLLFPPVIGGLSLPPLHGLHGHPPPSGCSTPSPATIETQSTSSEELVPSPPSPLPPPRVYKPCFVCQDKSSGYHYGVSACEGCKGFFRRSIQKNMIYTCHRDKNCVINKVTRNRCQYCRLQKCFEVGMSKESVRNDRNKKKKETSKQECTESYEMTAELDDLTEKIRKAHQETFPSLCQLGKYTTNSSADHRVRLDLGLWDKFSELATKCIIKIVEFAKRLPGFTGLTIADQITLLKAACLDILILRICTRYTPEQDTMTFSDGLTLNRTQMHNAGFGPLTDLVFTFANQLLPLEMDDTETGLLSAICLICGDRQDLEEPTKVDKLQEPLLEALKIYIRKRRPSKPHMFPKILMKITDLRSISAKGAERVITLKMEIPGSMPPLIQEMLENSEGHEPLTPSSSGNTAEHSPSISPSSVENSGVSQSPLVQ
# Experiment: ATG_RARb_TRANS: Attagene TRANS-FACTORIAL HepG2 Assay for human Retinoic Acid Receptor beta (AID 2283004)
# In short: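 HepG2 cells transiently transfected with multiplexed GAL4-UAS reporter units expressing chimeric NR–Gal4 fusions; 24 h compound exposure. Reporter mRNA quantified by RT-PCR, 6-FAM labelling, HpaI digestion and capillary electrophoresis; gain-of-signal fitted against DMSO baseline.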
row,Structure (SMILES),outcome
1,CC(C)OC(=O)c1ccccc1,inactive
2,CC1=C(O)C(=O)C(C)O1 (stereo not drawn),inactive
3,CC(C)(O)Cc1ccccc1,inactive

# Target: Retinoic acid receptor alpha (Homo sapiens) (UniProt P10276)
# Sequence (P10276 whole entry, looked up): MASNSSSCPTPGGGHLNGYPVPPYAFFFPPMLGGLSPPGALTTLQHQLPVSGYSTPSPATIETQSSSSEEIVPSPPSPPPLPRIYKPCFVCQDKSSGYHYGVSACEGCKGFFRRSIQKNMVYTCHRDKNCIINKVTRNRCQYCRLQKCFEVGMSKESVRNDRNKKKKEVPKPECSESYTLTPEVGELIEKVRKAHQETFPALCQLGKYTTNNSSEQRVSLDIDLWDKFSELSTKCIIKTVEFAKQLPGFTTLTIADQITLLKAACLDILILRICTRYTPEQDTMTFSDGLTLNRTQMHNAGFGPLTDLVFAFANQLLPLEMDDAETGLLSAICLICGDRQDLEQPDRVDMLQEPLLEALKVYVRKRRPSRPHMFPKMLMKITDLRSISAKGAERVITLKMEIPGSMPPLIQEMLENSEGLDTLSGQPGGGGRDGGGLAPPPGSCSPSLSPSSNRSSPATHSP
# Experiment: ATG_RARa_TRANS: Attagene TRANS-FACTORIAL HepG2 Assay for human Retinoic Acid Receptor alpha (RARa) (AID 2283005)
# In short: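 HepG2 transiently transfected with multiplex GAL4-UAS reporter units including a human RARa–GAL4 chimera; 24 h compound exposure. Reporter mRNA quantified by RT-PCR, 6-FAM labeling and capillary electrophoresis; gain of signal versus DMSO.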
row,Structure (SMILES),outcome
1,CC(C)OC(=O)c1ccccc1,inactive
2,CC1=C(O)C(=O)C(C)O1 (stereo not drawn),inactive
3,CC(C)(O)Cc1ccccc1,inactive

# Target: Peroxisome proliferator-activated receptor gamma (Homo sapiens) (UniProt P37231)
# Sequence (P37231 whole entry, looked up): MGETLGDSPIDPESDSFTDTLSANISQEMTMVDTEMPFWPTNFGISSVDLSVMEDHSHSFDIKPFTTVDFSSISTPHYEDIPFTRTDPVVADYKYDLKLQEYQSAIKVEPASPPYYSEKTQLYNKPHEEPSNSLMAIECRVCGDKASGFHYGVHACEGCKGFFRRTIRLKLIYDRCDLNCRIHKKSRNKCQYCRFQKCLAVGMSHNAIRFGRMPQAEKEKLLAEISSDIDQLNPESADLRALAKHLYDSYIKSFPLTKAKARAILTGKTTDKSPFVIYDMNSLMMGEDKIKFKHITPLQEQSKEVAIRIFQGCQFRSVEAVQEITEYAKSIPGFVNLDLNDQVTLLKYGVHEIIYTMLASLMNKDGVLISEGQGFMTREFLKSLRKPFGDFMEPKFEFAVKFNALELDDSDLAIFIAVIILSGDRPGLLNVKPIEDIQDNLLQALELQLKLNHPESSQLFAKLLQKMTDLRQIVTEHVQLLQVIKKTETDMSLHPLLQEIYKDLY
# Experiment: ATG_PPARg_TRANS: Attagene TRANS-FACTORIAL HepG2 Assay for human Peroxisome Proliferator-activated Receptor-gamma (PPARg) (AID 2283007)
# In short: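 A TRANS-format multiplexed reporter assay measures activity of an exogenous chimeric NR-Gal4 protein in HepG2 cells. After 24 h of chemical exposure, reporter transcripts are amplified, fluorescently labelled and sized by capillary electrophoresis, with gain of signal scored against DMSO.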
Structure (SMILES),outcome,AC50
O=C1c2ccccc2C(=O)c2cc(S(=O)(=O)O)ccc21,inactive,
C=CCCCCCCCCOC(C)=O,inactive,
COC(Cc1ccccc1)OC,inactive,
O=C1CCCN1C1CCCCC1,inactive,
COC(=O)CC(C)CCC=C(C)C (stereo not drawn),inactive,
CCCCOCCOC(=O)COc1ccc(Cl)cc1Cl,inactive,
CCC(C)c1ccccc1 (stereo not drawn),inactive,
CC(CC=O)CC(C)(C)C (stereo not drawn),inactive,
CCC(C)(O)CCCC(C)C (stereo not drawn),inactive,
O=C(C=Cc1ccccc1)OCCc1ccccc1,,3.05 µM (active)
CCCCOC(=O)CCC(C)=O,inactive,
CCCCCCCCCCCC(=O)OCC,inactive,
CCCCCCCC(=O)OCC,inactive,
Nc1ccc(C(=O)OCCCOC(=O)c2ccc(N)cc2)cc1,,33.4 µM (active)
CC(C)CCOCc1ccccc1,inactive,
CC(=O)c1ccccc1O,inactive,
N#CC1(N)CCCCC1,inactive,
C=CC(=O)OCCCCCCCCCC,,3.15 µM (active)
CCCc1ccc(O)c(OC)c1,,57.2 µM (active)
CCCCCCCCCCCCc1ccc(O)cc1,inactive,
O=C(OCc1ccccc1)c1ccc(O)cc1,,49.9 µM (active)
O=C(O[C@@H]1Cc2c(O)cc(O)cc2O[C@@H]1c1cc(O)c(O)c(O)c1)c1cc(O)c(O)c(O)c1,inactive,
C/C=C/C=C/CCCCCCCO,,2.64 µM (active)
CC(=O)CCC=C(C)C,inactive,
C=CC(C)(CCC=C(C)C)OC(=O)C=Cc1ccccc1 (stereo not drawn),,4.97 µM (active)
CCCCC(C=O)CC (stereo not drawn),inactive,
